Experimental data as given in article PMC7862700, “An all-to-all approach to the identification of sequence-specific readers for epigenetic DNA modifications on cytosine”.

Legend:
Assay in all cases: DAPPL (digital affinity profiling via proximity ligation, sequencing); 10 mM Tris-HCl pH 7.5, 50 mM NaCl, 1 mM DTT, 4% glycerol, room temperature, 30 min; GST-TFs on glutathione beads, 16-mer random dsDNA library, 0.1% formaldehyde crosslink after washing; high values mean tight binding
Conditions in all cases: protein: recombinant; tags: N-terminal GST; dsDNA, one strand shown
FLI1 = target: T1, FLI1 (Homo sapiens, UniProt Q01543 1-452)
T1 sequence: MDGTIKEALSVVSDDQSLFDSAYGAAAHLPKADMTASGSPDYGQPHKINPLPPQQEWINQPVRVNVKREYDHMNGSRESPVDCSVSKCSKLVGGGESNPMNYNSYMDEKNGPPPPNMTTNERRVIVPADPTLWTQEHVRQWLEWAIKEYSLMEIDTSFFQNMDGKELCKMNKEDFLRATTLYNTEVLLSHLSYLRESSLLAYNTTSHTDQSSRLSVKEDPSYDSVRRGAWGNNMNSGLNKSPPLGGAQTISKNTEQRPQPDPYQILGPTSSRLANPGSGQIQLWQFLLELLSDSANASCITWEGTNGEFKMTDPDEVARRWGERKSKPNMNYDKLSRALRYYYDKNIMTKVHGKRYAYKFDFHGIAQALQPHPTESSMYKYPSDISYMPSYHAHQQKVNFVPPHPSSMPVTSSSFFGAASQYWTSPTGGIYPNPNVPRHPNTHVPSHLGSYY
Summary of the method: (§1)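 Binding signal is defined as a hexamer's read frequency for one factor over its frequency for the tag-only sample. To obtain reads, GST-fused human transcription factors were expressed in yeast, captured on glutathione beads, barcoded with DNA and pooled with that sample. Pools met 200 nmole of a 16-mer random double-stranded DNA library in Tris/NaCl/DTT/glycerol buffer for 30 min at room temperature before washing, 0.1% formaldehyde crosslinking, proximity ligation (BsaI/T4 ligase, 1 h, 37 °C), PCR and Illumina NextSeq500 sequencing.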

ELK1 = target: T2, ELK1 (Homo sapiens, UniProt P19419 1-428)
T2 sequence: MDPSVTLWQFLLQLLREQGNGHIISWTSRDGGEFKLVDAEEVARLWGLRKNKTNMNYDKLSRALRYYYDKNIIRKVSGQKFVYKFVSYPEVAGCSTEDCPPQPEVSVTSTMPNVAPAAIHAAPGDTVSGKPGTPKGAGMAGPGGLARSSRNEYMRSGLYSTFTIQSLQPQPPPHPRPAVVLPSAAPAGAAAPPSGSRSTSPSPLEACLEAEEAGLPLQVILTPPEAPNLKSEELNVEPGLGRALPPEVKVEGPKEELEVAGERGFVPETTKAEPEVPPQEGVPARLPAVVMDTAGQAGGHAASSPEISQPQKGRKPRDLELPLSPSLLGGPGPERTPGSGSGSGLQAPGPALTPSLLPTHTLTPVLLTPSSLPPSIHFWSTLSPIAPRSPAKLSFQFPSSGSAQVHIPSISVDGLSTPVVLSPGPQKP
Summary of the method: as §1

GABPA = target: T3, GABPA (Homo sapiens, UniProt Q06546 1-454)
T3 sequence: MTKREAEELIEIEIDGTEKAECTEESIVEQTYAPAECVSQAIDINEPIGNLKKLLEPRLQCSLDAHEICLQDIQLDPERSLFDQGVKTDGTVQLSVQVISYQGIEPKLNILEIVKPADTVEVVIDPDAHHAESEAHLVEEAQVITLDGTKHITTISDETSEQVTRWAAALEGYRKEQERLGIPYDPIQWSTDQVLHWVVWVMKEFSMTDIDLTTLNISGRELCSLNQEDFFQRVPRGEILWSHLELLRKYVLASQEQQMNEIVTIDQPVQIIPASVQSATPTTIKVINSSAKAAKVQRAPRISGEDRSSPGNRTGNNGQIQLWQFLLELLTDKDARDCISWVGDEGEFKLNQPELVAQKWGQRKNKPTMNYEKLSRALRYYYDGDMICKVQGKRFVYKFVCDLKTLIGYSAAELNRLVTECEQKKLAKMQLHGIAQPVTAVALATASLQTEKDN
Summary of the method: as §1

ERG = target: T4, ERG (Homo sapiens, UniProt P11308 1-479)
T4 sequence: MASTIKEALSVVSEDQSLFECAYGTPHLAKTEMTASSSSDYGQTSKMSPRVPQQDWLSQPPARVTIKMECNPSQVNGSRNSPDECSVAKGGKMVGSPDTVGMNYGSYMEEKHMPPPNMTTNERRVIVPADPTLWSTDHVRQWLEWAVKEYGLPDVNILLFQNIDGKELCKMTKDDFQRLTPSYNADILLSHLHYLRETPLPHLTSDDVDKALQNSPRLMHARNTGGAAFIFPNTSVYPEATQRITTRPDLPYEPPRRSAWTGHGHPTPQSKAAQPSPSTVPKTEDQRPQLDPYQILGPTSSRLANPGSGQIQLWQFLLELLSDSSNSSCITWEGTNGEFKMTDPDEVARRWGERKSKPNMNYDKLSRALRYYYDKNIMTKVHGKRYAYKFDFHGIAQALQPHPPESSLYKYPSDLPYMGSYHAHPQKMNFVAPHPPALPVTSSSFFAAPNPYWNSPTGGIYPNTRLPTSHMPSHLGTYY
Summary of the method: as §1

ELF1 = ELF1 (Homo sapiens, UniProt P32519 1-619)
Sequence of ELF1 (P32519 whole entry): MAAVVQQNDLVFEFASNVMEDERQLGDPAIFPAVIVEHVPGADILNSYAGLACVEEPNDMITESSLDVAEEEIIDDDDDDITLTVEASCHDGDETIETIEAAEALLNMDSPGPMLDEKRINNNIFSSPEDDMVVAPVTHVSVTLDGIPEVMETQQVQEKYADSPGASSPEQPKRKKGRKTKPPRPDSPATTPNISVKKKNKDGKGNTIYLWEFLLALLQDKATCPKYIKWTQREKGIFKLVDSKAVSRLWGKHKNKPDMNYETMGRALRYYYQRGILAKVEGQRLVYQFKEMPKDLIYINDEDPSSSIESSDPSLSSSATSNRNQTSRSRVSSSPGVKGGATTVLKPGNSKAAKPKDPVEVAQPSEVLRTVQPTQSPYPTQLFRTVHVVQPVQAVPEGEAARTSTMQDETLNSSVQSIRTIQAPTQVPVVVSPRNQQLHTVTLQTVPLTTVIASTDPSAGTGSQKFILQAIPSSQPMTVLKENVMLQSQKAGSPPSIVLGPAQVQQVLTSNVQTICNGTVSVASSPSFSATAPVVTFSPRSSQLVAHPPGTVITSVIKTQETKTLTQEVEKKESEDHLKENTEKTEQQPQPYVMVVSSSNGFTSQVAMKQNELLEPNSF
Summary of the method: as §1

EHF = target: T5, EHF (Homo sapiens, UniProt Q9NZC4 1-300)
T5 sequence: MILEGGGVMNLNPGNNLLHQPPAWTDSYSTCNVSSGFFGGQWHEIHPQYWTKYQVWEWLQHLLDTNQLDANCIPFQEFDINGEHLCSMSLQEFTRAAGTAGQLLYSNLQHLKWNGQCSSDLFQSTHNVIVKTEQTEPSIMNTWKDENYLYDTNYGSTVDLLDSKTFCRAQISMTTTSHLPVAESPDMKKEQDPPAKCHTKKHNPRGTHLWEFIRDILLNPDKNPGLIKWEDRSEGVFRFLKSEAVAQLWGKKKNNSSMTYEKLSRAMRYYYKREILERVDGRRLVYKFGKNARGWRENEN
Summary of the method: as §1

SPI1 = SPI1 (Homo sapiens, UniProt P17947 1-270)
Summary of the method: as §1

SPIB = SPIB (Homo sapiens, UniProt Q01892 1-262)
Sequence of SPIB (Q01892 whole entry): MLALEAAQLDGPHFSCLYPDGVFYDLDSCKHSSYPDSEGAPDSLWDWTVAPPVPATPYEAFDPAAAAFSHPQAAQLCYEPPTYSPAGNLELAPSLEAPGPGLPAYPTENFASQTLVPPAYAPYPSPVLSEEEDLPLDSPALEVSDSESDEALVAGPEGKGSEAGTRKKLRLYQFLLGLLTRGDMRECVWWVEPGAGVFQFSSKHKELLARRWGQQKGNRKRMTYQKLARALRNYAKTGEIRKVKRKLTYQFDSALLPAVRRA
Summary of the method: as §1

ELK3 = target: T6, ELK3 (Homo sapiens, UniProt P41970 1-407)
T6 sequence: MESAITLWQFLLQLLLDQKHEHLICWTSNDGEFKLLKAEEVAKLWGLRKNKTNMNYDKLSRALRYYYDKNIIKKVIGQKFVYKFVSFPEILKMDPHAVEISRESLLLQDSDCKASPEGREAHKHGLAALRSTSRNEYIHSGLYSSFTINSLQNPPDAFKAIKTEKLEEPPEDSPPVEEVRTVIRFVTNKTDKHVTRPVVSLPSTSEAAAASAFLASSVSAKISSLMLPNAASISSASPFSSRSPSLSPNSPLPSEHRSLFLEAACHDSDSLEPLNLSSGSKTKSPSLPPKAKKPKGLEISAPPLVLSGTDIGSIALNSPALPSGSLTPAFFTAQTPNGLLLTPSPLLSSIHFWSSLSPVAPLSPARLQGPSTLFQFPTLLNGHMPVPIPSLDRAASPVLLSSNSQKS
Summary of the method: as §1

Sequence: AAAGTT
- binding signal (FLI1): 1.07 fold enrichment (6-mer frequency, TF over GST control)
- binding signal (ELK1): 1.05 fold enrichment (6-mer frequency, TF over GST control)
- binding signal (GABPA): 1.13 fold enrichment (6-mer frequency, TF over GST control)
- binding signal (ERG): 1.02 fold enrichment (6-mer frequency, TF over GST control)
- binding signal (ELF1): 1.08 fold enrichment (6-mer frequency, TF over GST control)
- binding signal (EHF): 1.1 fold enrichment (6-mer frequency, TF over GST control)
- binding signal (SPI1): 1.07 fold enrichment (6-mer frequency, TF over GST control)
- binding signal (SPIB): 1.16 fold enrichment (6-mer frequency, TF over GST control)
- binding signal (ELK3): 1.17 fold enrichment (6-mer frequency, TF over GST control)

Sequence: TTGGCC
- binding signal (FLI1): 1.22 fold enrichment (6-mer frequency, TF over GST control)
- binding signal (ELK1): 1.24 fold enrichment (6-mer frequency, TF over GST control)
- binding signal (GABPA): 1.23 fold enrichment (6-mer frequency, TF over GST control)
- binding signal (ERG): 1 fold enrichment (6-mer frequency, TF over GST control)
- binding signal (ELF1): 1.1 fold enrichment (6-mer frequency, TF over GST control)
- binding signal (EHF): 1.17 fold enrichment (6-mer frequency, TF over GST control)
- binding signal (SPI1): 1.08 fold enrichment (6-mer frequency, TF over GST control)
- binding signal (SPIB): 1.16 fold enrichment (6-mer frequency, TF over GST control)
- binding signal (ELK3): 1.12 fold enrichment (6-mer frequency, TF over GST control)

Sequence: ATACTT
- binding signal (FLI1): 1.57 fold enrichment (6-mer frequency, TF over GST control)
- binding signal (ELK1): 1.6 fold enrichment (6-mer frequency, TF over GST control)
- binding signal (GABPA): 1.54 fold enrichment (6-mer frequency, TF over GST control)
- binding signal (ERG): 1.68 fold enrichment (6-mer frequency, TF over GST control)
- binding signal (ELF1): 1.61 fold enrichment (6-mer frequency, TF over GST control)
- binding signal (EHF): 1.71 fold enrichment (6-mer frequency, TF over GST control)
- binding signal (SPI1): 1.67 fold enrichment (6-mer frequency, TF over GST control)
- binding signal (SPIB): 1.48 fold enrichment (6-mer frequency, TF over GST control)
- binding signal (ELK3): 1.7 fold enrichment (6-mer frequency, TF over GST control)

Sequence: TTGCGT
- binding signal (FLI1): 1.05 fold enrichment (6-mer frequency, TF over GST control)
- binding signal (ELK1): 1.14 fold enrichment (6-mer frequency, TF over GST control)
- binding signal (GABPA): 1.12 fold enrichment (6-mer frequency, TF over GST control)
- binding signal (ERG): 1.03 fold enrichment (6-mer frequency, TF over GST control)
- binding signal (ELF1): 1.11 fold enrichment (6-mer frequency, TF over GST control)
- binding signal (EHF): 1.01 fold enrichment (6-mer frequency, TF over GST control)
- binding signal (SPI1): 1.11 fold enrichment (6-mer frequency, TF over GST control)
- binding signal (SPIB): 1.11 fold enrichment (6-mer frequency, TF over GST control)
- binding signal (ELK3): 1.13 fold enrichment (6-mer frequency, TF over GST control)

Sequence: CTGGGT
- binding signal (FLI1): 1.21 fold enrichment (6-mer frequency, TF over GST control)
- binding signal (ELK1): 1.1 fold enrichment (6-mer frequency, TF over GST control)
- binding signal (GABPA): 1.18 fold enrichment (6-mer frequency, TF over GST control)
- binding signal (ERG): 1.12 fold enrichment (6-mer frequency, TF over GST control)
- binding signal (ELF1): 1.17 fold enrichment (6-mer frequency, TF over GST control)
- binding signal (EHF): 1.12 fold enrichment (6-mer frequency, TF over GST control)
- binding signal (SPI1): 1.13 fold enrichment (6-mer frequency, TF over GST control)
- binding signal (SPIB): 1.09 fold enrichment (6-mer frequency, TF over GST control)
- binding signal (ELK3): 1.1 fold enrichment (6-mer frequency, TF over GST control)

Sequence: GGAAAA
- binding signal (FLI1): 1.16 fold enrichment (6-mer frequency, TF over GST control)
- binding signal (ELK1): 1.17 fold enrichment (6-mer frequency, TF over GST control)
- binding signal (GABPA): 1.2 fold enrichment (6-mer frequency, TF over GST control)
- binding signal (ERG): 1.3 fold enrichment (6-mer frequency, TF over GST control)
- binding signal (ELF1): 1.14 fold enrichment (6-mer frequency, TF over GST control)
- binding signal (EHF): 1.38 fold enrichment (6-mer frequency, TF over GST control)
- binding signal (SPI1): 1.2 fold enrichment (6-mer frequency, TF over GST control)
- binding signal (SPIB): 1.35 fold enrichment (6-mer frequency, TF over GST control)
- binding signal (ELK3): 1.22 fold enrichment (6-mer frequency, TF over GST control)

Sequence: CGTACA
- binding signal (FLI1): 1.18 fold enrichment (6-mer frequency, TF over GST control)
- binding signal (ELK1): 1.19 fold enrichment (6-mer frequency, TF over GST control)
- binding signal (GABPA): 1.17 fold enrichment (6-mer frequency, TF over GST control)
- binding signal (ERG): 1.17 fold enrichment (6-mer frequency, TF over GST control)
- binding signal (ELF1): 1.26 fold enrichment (6-mer frequency, TF over GST control)
- binding signal (EHF): 1.16 fold enrichment (6-mer frequency, TF over GST control)
- binding signal (SPI1): 1.12 fold enrichment (6-mer frequency, TF over GST control)
- binding signal (SPIB): 1.1 fold enrichment (6-mer frequency, TF over GST control)
- binding signal (ELK3): 1.16 fold enrichment (6-mer frequency, TF over GST control)

Sequence: TGCACG
- binding signal (FLI1): 1.12 fold enrichment (6-mer frequency, TF over GST control)
- binding signal (ELK1): 1.06 fold enrichment (6-mer frequency, TF over GST control)
- binding signal (GABPA): 1.18 fold enrichment (6-mer frequency, TF over GST control)
- binding signal (ERG): 1.03 fold enrichment (6-mer frequency, TF over GST control)
- binding signal (ELF1): 1.16 fold enrichment (6-mer frequency, TF over GST control)
- binding signal (EHF): 1.22 fold enrichment (6-mer frequency, TF over GST control)
- binding signal (SPI1): 1.12 fold enrichment (6-mer frequency, TF over GST control)
- binding signal (SPIB): 1.23 fold enrichment (6-mer frequency, TF over GST control)
- binding signal (ELK3): 1.15 fold enrichment (6-mer frequency, TF over GST control)
